Source: PubChem BioAssay
Sampled rows, rich in hits. Any-hit rate of the full collection: about 3%.
SENP7 inh: SENP7 protease inhibition; 330,000 tested, 1.5% active; recombinant SENP7, Z-RLRGG-aminoluciferin luminescence, 40 min; Q9BQF6; AID 434973; inhibition, % at 5 µM;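 active = inhibition above about 50% at the single test dose, limit read from the data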;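 note: plate controls were DMSO with enzyme for no effect and no enzyme buffer wells for full effect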
SENP8 block-1: SENP8 (human) protease inhibition; Q96LD8; recombinant SENP8, Nedd8 substrate fluorescence; inhibition, % at 20 µM; 360,000 tested, 0.64% active; in the data active = inhibition mostly above about 40%, no sharp cut-off; inactive = mostly below about 27%
SENP8 block-2: SENP8 protease inhibition | purified SENP8, Z-RLRGG-aminoluciferin cleavage, luminescence | 330,000 tested, 1.2% active | inhibition, % at 10 µM; in the data active = inhibition above about 50%
PPC-1+TRAIL kill: kills PPC-1 cancer cells in the presence of TRAIL; AID 1443; cell killing (% activity), % at 4 µM or 5 µM; 220,000 tested, 0.41% active; PPC-1 cells + TRAIL, ATPLite viability luminescence;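 active = cell killing above 50% in the first pass at 4 µM, then a duplicate retest at 5 µM averaging 50% or more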;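 note: plate controls were cells with TRAIL plus DMSO for no effect and medium-only wells lacking cells for full effect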
TRAIL sens C8: caspase-8 TRAIL sensitization; NB7+C8 cells + TRAIL, ATPlite viability luminescence; inhibition (viability loss, TRAIL sensitization), % at 10 µM; 360,000 tested, 1% active; AID 624354;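 active = compounds causing at least 50% loss of cell viability in the single-dose screen, relative to plate controls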
SENP6 inh: blocks the human protease SENP6 | inhibition, % at 10 µM | AID 2599 | 330,000 tested, 1.8% active | Recombinant SENP6 catalytic domain, aminoluciferin luminescence;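 active = inhibition above about 50% at the single tested dose, limit read from the data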;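 note: plate controls were DMSO wells with enzyme for no effect and DMSO wells lacking enzyme for full effect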
Target sequence (Q9GZR1 628-1112 limits assumed): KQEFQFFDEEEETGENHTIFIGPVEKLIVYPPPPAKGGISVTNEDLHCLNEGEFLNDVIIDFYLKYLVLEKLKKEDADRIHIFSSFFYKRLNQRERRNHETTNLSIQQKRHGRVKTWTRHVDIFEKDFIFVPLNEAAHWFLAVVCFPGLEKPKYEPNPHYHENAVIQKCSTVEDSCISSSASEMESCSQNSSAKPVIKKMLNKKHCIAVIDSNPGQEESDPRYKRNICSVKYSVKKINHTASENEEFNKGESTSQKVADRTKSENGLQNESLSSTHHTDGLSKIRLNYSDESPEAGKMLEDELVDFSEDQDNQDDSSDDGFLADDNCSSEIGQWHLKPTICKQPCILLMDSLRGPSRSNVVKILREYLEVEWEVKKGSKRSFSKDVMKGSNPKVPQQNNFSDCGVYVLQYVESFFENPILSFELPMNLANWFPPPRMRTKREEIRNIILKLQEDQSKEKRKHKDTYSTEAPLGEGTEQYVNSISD
SENP8 conf: confirmation of human SENP8 protease inhibitors; inhibition, % at 12.5 µM; shares compounds with SENP7 inh; Recombinant SENP8, Z-RLRGG-aminoluciferin luminescence, 60 min; 6,200 tested, 40% active;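 active = mean inhibition across replicates above about 50%, limit read from the data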
SENP6 confirm: confirmation of human SENP6 protease inhibitors. shares compounds with SENP7 inh. recombinant SENP6, Z-RLRGG-aminoluciferin luminescence. inhibition, % at 12.5 µM. 6,200 tested, 58% active
SENP7 conf: human SENP7 inhibition, confirmed. recombinant SENP7, Z-RLRGG-aminoluciferin luminescence, 40 min. inhibition, % at 12.5 µM. shares compounds with SENP7 inh. 6,200 tested, 69% active
Casp3 SENP sel: caspase-3 inhibition (SENP selectivity assay) | shares compounds with SENP7 inh | purified caspase-3, Z-DEVD-aminoluciferin luminescence, 60 min | inhibition, % at 12.5 µM | 6,200 tested, 60% active | AID 488918;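 active = mean inhibition above about 50%, limit read from the data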;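 note: plate controls were enzyme with DMSO for no effect and wells without caspase-3 for full effect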
Luc interf: luminescence interference (SENP counter-screen). 6,200 tested, 39% active. shares compounds with SENP7 inh. AID 488919. Pre-incubated SENP8/Z-RLRGG-aminoluciferin, luciferase luminescence interference. inhibition, % at 12.5 µM;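 active = mean inhibition above about 50% when retested at one dose, limit read from the data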;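 note: plate controls were DMSO wells with completed reaction for no effect and substrate without enzyme for full effect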
An asterisk follows results filed as active; i = inactive; / = no result given; ! = not confirmed by another sample.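 Rule for the calls, unless noted: active = mean inhibition above about 50% in the one-dose retest (limit read from the data); inactive = the rest.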

SMILES	SENP7 inh	SENP8 block-1	SENP8 block-2	PPC-1+TRAIL kill	TRAIL sens C8	SENP6 inh	SENP8 conf	SENP6 confirm	SENP7 conf	Casp3 SENP sel	Luc interf
CCC(C)(C)c1ccc(OCCCC[n+]2ccc(C)cc2)c(C(C)(C)CC)c1	-5	/	-15	47	/	-11	/	/	/	/	/
CSc1ccccc1OCc1cc(C(=O)NCCn2ccnc2C)no1	0	-6	-1	/	0	-1	/	/	/	/	/
Cc1ccc(S(=O)(=O)N2CCN(C(=O)CN3CCc4ccccc4C3)CC2)cc1	3	17	11	36	5	-13	/	/	/	/	/
CC(C)c1ccc2oc(-c3cc(N)ccc3O)nc2c1	86*	-115	91*	28	66*	94*	44	91*	94*	70*	20
O=C(Nc1cccc(C(=O)N2CCOCC2)c1)c1ncn[nH]1	85*	7	2	11	-33	-4	11	8	13	8	6
COc1ccccc1NC(=S)Nc1cccc2cnccc12	81*	-122	1	26	20	91*	-11	10	-4	4	1
Nc1c(-c2ccccc2)cnn1-c1cccc(Cl)c1	94*	6	84*	/	36	90*	90*	90*	99*	87*	81*
COc1ccc2nc(NC(=O)Nc3ccccc3OC)sc2c1	93*	8	44	/	44	81*	-8	-7	7	64*	-3
O=C(CSc1nnc(C2CC2)n1C1CC1)Nc1cccc(Br)c1	3	1	8	/	-2	-15	/	/	/	/	/
CCCc1cc(=O)n2c([nH]c3ccccc32)c1C#N	8	-266	42	22	5	51*	24	38	51*	53*	44
CCOC(=O)c1c(OCCO)nn(-c2ccccc2)c1N	-4	7	5	17	1	-1	/	/	/	/	/
Cc1cccn2cc(-c3ccccc3)nc12	69*	-229	53*	29	31	74*	11	71*	93*	85*	70*
CC(=O)Nc1ccc2nc(NC(=O)c3cccs3)sc2c1	92*	-409	83*	26	31	93*	56*	87*	93*	90*	48
CCOC(=O)c1c(C)[nH]c(N=Nc2cccc(OC)c2)c1C	58*	20	21	-10	17	5	58*	62*	88*	27	34
CSCCC(NC(=O)OCc1ccccc1)C(=O)NCc1cccnc1 (centres undefined)	-3	10	-12	/	1	-6	/	/	/	/	/
O=C(NC1(O)C(=O)c2ccccc2C1=O)c1ccccc1	63*	99*	65*	10	-23	70*	75*	89*	81*	7	10
CSc1ncccc1C(=O)OCC(=O)c1cc(C)n(CC2CCCO2)c1C (centres undefined)	78*	16	83*	32	48*	88*	92*	92*	99*	93*	32
Fc1cccc2sc(Nc3nnc(-c4ccccc4)o3)nc12	45	-315	63*	40	53*	85*	8	7	1	60*	3
COc1cc2c(cc1OC)C(C1C(=O)CCCC1=O)N(C(=O)CCl)CC2 (centres undefined)	-3	-377	-8	14	-4	5	/	/	/	/	/
CCN1CCN(C(=O)C23CCC(C)(C(=O)C2Br)C3(C)C)CC1 (centres undefined)	-2	10	2	-6	0	-10	/	/	/	/	/
O=C1/C(=C/c2ccco2)CCc2ccccc21	-1	-50	75*	9	23	87*	97*	99*	102*	96*	94*
CC1CC(=O)N(c2ccc(NCCc3ccccc3)c([N+](=O)[O-])c2)C1=O (centres undefined)	0	36	-16	24	4	-23	/	/	/	/	/
Clc1ccccc1-c1nnc(-c2ccccc2Cl)o1	-1	21	77*	25	8	83*	79*	83*	94*	69*	50*
Cc1cc(N/N=C/c2cccc(Cl)c2)nc(-n2nc(C)cc2C)n1	-7	13	-8	6	14	-23	/	/	/	/	/
Cc1ccc(C(=O)O/N=C(\N)Cc2cccs2)c(Cl)c1	85*	0	70*	/	96*	87*	84*	83*	95*	86*	84*
SMILES	SENP7 inh	SENP8 block-1	SENP8 block-2	PPC-1+TRAIL kill	TRAIL sens C8	SENP6 inh	SENP8 conf	SENP6 confirm	SENP7 conf	Casp3 SENP sel	Luc interf
Cc1nc2ccc(NC(=O)c3cccs3)cc2s1	-2	2	-12	/	-12	-7	/	/	/	/	/
CCN(CC)CCN1C(=O)Cn2c(C)c(C)c3cccc1c32	58*!	20	-8	11	5	-14	-5	3	0	0	0
COc1cccc(CCOC(=O)c2c(-c3ccsc3)oc3c2C(OC(C)=O)CCC3)c1 (centres undefined)	/	-230	/	/	16	/	/	/	/	/	/
O=C(Oc1ccc(OC(=O)N2CCOCC2)cc1)c1ccccc1	56*	22	26	33	-5	38	-20	19	72*	47	-2
CN(C)S(=O)(=O)c1ccc(NC(=O)C2CC3C=CC2C3)cc1 (centres undefined)	-3	23	-4	12	1	-10	/	/	/	/	/
O=C(Nc1ccccc1Cl)c1c(F)c(F)c(F)c(F)c1F	-6	2	-9	/	19	0	/	/	/	/	/
CCCCN1C(=O)C(=O)NC[C@@H]1CC1CCCCC1	/	7	/	/	1	/	/	/	/	/	/
CC(OC(=O)c1ccc(Br)o1)C(=O)Nc1ccc2c(c1)OCCO2 (centres undefined)	10	4	-3	/	-11	0	/	/	/	/	/
Cc1cccc(NC(=O)c2n[nH]c([N+](=O)[O-])c2Br)c1C	85*	12	94*	28	4	97*	94*	97*	102*	96*	95*
CCCCC(=O)N1CCN(c2nc3ccc(F)cc3s2)CC1	82*	1	73*	/	11	84*	78*	75*	95*	89*	49
CSc1ccc(CN(C)C(=O)CNC(=O)c2ccc3c(c2)OCO3)cc1	0	8	0	/	-3	6	/	/	/	/	/
O=[N+]([O-])c1ccc(N/N=C2\CC3CC=CC23)cc1 (centres undefined)	2	21	0	-26	6	18	/	/	/	/	/
CSc1ccc(-c2cc3c(c4c2ccn4C)C2CCC3O2)cc1 (centres undefined)	/	-349	/	/	-19	/	/	/	/	/	/
